# According to PubChem BioAssay (Tox21):
# A number with no mark means an inactive call. Results filed as inconclusive are left out. Entries that show only a call come without a potency. Activity calls are given as the source filed them. Unless noted, calls come from the whole dose curve; as a rule, active = well fitted curve in the direction sought with a large enough effect in the repeat runs; inconclusive = weak or mixed curves; inactive = no such curve, though single readings can be large; an effect the other way counts as inactive or inconclusive.
# Columns and labels:
# [1] = qHTS assay to identify small molecule agonists of the estrogen receptor alpha (ER-alpha) signaling pathway in the presence of an antagonist - cell viability counter screen (AID 1259386);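 note: cells exposed to compounds for 22 h at 37 °C before the viability read; nearly all actives have a fitted effect of over 30% in size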; note: potency is the fitted concentration of half-maximal effect
# Outline: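 Read-out: CellTiter-Fluor fluorescence after 1hr reagent incubation, measured in the same wells as the luciferase readout. VM7Luc4E2 cells were exposed to 15 compound concentrations with 10.0nM ICI-182,780 for 22hr at 37C.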
# [2] = target: Progesterone receptor (Homo sapiens) (UniProt P06401); test: qHTS assay to identify small molecule agonists of the progesterone receptor (PR) signaling pathway (AID 1346784; calls by dose curve; note: nearly all actives have a fitted effect of over 30% in size)
# Chain of Progesterone receptor (Homo sapiens) (P06401 whole entry, looked up): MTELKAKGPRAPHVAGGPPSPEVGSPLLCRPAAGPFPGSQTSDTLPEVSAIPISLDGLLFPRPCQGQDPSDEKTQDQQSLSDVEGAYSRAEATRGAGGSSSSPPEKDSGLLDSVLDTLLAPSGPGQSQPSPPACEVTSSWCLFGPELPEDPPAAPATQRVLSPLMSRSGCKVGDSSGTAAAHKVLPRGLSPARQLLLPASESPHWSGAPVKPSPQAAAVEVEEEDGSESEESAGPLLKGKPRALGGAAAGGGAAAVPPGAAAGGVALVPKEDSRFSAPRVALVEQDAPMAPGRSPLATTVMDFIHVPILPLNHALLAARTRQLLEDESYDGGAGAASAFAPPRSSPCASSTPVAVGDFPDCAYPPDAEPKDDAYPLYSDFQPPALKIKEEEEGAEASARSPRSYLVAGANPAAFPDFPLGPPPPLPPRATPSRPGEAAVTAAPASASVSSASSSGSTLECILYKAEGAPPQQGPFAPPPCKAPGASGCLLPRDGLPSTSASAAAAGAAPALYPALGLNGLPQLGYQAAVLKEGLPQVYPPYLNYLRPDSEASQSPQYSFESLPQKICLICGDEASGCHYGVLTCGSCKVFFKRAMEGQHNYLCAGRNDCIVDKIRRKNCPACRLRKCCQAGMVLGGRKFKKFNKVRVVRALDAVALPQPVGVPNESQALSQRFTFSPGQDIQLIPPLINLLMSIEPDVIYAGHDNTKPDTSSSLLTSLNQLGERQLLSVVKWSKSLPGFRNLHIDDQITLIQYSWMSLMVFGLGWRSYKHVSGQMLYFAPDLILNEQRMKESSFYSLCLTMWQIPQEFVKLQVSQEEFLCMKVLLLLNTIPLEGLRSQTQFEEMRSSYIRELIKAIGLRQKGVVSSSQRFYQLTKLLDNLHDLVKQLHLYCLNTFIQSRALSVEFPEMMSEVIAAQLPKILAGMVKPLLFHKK
# Outline: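 Reporter assay, GripTite PR-UAS-bla HEK 293T cells: 16 hr exposure to DMSO-dissolved compounds at 37C, 5% CO2, in steroid-depleted (2% charcoal-stripped FBS) medium; beta-lactamase measured by FRET fluorescence.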
# [3] = target: Progesterone receptor (Homo sapiens) (UniProt P06401); test: qHTS assay to identify small molecule antagonists of the progesterone receptor (PR) signaling pathway (AID 1346795; active = well fitted inhibition curve with a large enough effect in the signal ratio in the repeat runs, not every such curve was filed as active; the % refers to the signal ratio; note: potency is the fitted concentration of half-maximal effect)
# Outline: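 Stimulus R5020 at 1 nM final; cells HEK293T PR-UAS-bla; medium with 2% charcoal-stripped FBS; compound exposure 16 hr at 37C, 5% CO2; detection by FRET beta-lactamase substrate, 2 hr, room temperature.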
# [4] = qHTS assay to identify small molecule agonists of the progesterone receptor (PR) signaling pathway - cell viability counter screen (AID 1346799; calls by dose curve; note: nearly all actives have a fitted effect of over 45% in size)
# Outline: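 Multiplexed viability read: CellTiter-Glo luminescence, 30 min RT, following LiveBLAzer FRET measurement on PR-UAS-bla HEK293T cells exposed to compounds 16 hr.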
# [5] = qHTS assay to identify small molecule antagonists of the TGF-beta/Smad signaling pathway - cell viability counter screen (AID 1346824); note: nearly all actives have a fitted effect of over 50% in size
# Outline: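 SBE-bla HEK 293T cells, incubated overnight, then compound plus 0.25 ng/mL TGF-beta1 (stock added) for 5 hr at 37 C. Viability was read in the same wells by CellTiter-Glo luminescence after 30 min at room temperature.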
# [6] = qHTS assay to identify small molecule agonists of the TGF-beta/Smad signaling pathway - cell viability counter screen (AID 1346829); note: top concentration of the series differs between compounds; nearly all actives have a fitted effect of over 45% in size
# Outline: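 After overnight seating at 37 C and 5% CO2, reporter cells got compounds for 5 hr and FRET substrate for 2 hr; cell viability then came from CellTiter-Glo luminescence.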
# [7] = Human pregnane X receptor (PXR) small molecule agonists, qHTS cell viability counter screen (AID 1346977); note: nearly all actives have a fitted effect of over 50% in size; note: potency is the fitted concentration of half-maximal effect
# Outline: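 In each well, the PXR reporter HepG2 line was checked for viability: CellTiter-Fluor reagent added 23hr post-dosing, fluorescence read after 1hr incubation at 37C.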
# [8] = Caspase-3/7 induction in HepG2 cells by small molecules, qHTS assay (AID 1346978); note: nearly all actives have a fitted effect of over 15% in size
# Outline: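 Wild-type HepG2 cells, 2,000/well, settled 5 hr at 37 C and 5% CO2, then compound-treated for 17 hr; caspase-3/7 activity read by luminescent Caspase-Glo 3/7 after 30 min at room temperature.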
# [9] = Caspase-3/7 induction in CHO-K1 cells by small molecules, qHTS cell viability counter screen (AID 1346979); note: nearly all actives have a fitted effect of over 35% in size; note: potency is the fitted concentration of half-maximal effect
# Outline: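 Following a 5hr settling period, CHO-K1 cells at 1,500 per well received DMSO-dissolved compounds. Cell viability was quantified 16hr later by CellTiter-Fluor fluorescence, measured after 1hr with reagent at 37C.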
# [10] = Caspase-3/7 induction in CHO-K1 cells by small molecules, qHTS assay (AID 1346980); note: nearly all actives have a fitted effect of over 15% in size
# Outline: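 Wild-type CHO-K1 cells exposed to compounds for 17hr at 37 C, 5% CO2. Caspase-3/7 activity then measured by Caspase-Glo 3/7 luminescence after 30min at room temperature.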
# [11] = Caspase-3/7 induction in HepG2 cells by small molecules, qHTS cell viability counter screen (AID 1346981); note: nearly all actives have a fitted effect of over 30% in size; note: potency is the fitted concentration of half-maximal effect
# Outline: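 Fluorescence read-out of live-cell protease activity (CellTiter-Fluor) after 1 hr with reagent. This was measured in the same wells as the caspase-3/7 luminescence, on HepG2 cells exposed to DMSO-dissolved compounds for 16 hr at 37 C.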
# [12] = target: Cytochrome P450 2D6 (Homo sapiens) (UniProt P10635); test: Cytochrome P450 Family 2 Subfamily D Member 6 (CYP2D6) small molecule antagonists: luciferase reporter qHTS assay (AID 1671196); note: nearly all actives have a fitted effect of over 50% in size; note: potency is the fitted concentration of half-maximal effect
# Chain of Cytochrome P450 2D6 (Homo sapiens) (P10635 whole entry, looked up): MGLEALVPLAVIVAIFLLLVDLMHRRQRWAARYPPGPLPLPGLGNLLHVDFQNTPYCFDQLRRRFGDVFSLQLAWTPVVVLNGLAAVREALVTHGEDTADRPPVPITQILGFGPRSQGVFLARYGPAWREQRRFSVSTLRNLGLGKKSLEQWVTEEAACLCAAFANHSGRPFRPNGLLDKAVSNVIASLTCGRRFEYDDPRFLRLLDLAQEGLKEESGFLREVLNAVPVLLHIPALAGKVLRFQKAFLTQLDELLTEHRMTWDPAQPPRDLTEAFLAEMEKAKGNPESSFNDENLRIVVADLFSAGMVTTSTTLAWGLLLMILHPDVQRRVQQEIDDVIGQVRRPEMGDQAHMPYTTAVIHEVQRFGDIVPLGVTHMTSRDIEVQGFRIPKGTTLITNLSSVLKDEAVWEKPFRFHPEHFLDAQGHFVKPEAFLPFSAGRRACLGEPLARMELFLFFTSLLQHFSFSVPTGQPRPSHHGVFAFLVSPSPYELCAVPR
# Outline: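 Luminogenic proluciferin substrate, CYP2D6 enzyme; 10 min RT preincubation with compound, NADPH regeneration system added, 1 h RT. Stop/detection reagent, 20 min RT, luminescence read (RLU). Signal proportional to CYP activity.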
# [13] = qHTS assay to identify small molecule agonists of the TGF-beta/Smad signaling pathway (AID 1346859; active = well fitted activation curve with a large enough effect in the signal ratio in the repeat runs, not every such curve was filed as active; the % refers to the signal ratio; note: series mostly up to about 77 µM)
# Outline: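 Screening used HEK 293T SBE-bla cells at 4,000/well. Test agents: 5 hr, 37 C. Detection: FRET substrate, 2 hr RT, then excitation 405 nm with emissions at 460 and 530 nm.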
# [14] = target: Thyrotropin-releasing hormone receptor (Homo sapiens) (UniProt P34981); test: qHTS assay to identify small molecule antagonists of the thyrotropin-releasing hormone receptor (TRHR) signaling pathway (AID 1346877; active = well fitted inhibition curve with a large enough effect in the repeat runs, not every such curve was filed as active; note: series mostly up to about 51 µM)
# Chain of Thyrotropin-releasing hormone receptor (Homo sapiens) (P34981 whole entry, looked up): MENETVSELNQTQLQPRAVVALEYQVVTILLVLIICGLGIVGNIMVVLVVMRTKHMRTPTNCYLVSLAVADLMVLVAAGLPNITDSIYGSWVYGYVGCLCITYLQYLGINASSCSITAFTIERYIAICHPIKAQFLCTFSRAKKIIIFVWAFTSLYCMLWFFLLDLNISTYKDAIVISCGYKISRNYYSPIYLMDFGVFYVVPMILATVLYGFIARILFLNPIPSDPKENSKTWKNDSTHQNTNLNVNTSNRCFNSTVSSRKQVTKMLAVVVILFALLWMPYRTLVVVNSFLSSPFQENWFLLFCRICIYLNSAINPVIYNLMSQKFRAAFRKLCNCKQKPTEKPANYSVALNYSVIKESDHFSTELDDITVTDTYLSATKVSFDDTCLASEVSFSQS
# Outline: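 HEK293/TRHR cells, 18 h, 37 °C; Ca2+ dye 2 h; cpd 5 min RT; TRH 1 nM final; fluorescence read 3 min, 1 s intervals; 15 concs, triplicate.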
# [15] = target: Thyrotropin-releasing hormone receptor (Homo sapiens) (UniProt P34981); test: qHTS assay to identify small molecule agonists of the thyrotropin-releasing hormone receptor (TRHR) signaling pathway (AID 1346891; calls by dose curve; note: series mostly up to about 58 µM)
# Outline: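 Readout was intracellular calcium fluorescence in TRHR-Hek293 cells. Cells were incubated 18 h, dye-loaded 2 h at 37 °C, and treated with compound in agonist mode.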
# [16] = target: Nuclear receptor subfamily 1 group I member 2 (Rattus norvegicus) (UniProt Q9R1A7); test: Rat pregnane X receptor (rPXR) activation by small molecules, qHTS assay (AID 1346983); settings: rPXR luciferase reporter cells, One-Glo luminescence, 24 h; max activation: active compounds read high; note: nearly all actives have a fitted effect of over 20% in size
# Chain of Nuclear receptor subfamily 1 group I member 2 (Rattus norvegicus) (Q9R1A7 whole entry, looked up): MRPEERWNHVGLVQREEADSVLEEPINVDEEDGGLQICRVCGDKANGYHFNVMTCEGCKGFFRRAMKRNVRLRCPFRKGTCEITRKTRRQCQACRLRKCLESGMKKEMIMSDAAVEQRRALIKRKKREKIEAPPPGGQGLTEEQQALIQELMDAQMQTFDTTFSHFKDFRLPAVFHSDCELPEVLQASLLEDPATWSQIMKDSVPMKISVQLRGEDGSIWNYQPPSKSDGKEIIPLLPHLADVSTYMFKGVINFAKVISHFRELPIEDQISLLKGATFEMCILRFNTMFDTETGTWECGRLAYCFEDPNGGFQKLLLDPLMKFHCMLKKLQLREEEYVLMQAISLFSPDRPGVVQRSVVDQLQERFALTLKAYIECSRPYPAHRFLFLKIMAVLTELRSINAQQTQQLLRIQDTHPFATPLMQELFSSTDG
# Outline: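 Cell-based rPXR activation assay: rPXR cells, 2,000 per well, rested 5hr at 37 C, then exposed to compounds in DMSO for 24 hr at 37 C. Luciferase activity read by One-Glo luminescence after 30 min at room temperature.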
# [17] = target: Nuclear receptor subfamily 1 group I member 2 (Homo sapiens) (UniProt O75469); test: CYP3A4 induction through human pregnane X receptor (PXR) by small molecules, qHTS assay (AID 1346984); note: nearly all actives have a fitted effect of over 40% in size; note: potency is the fitted concentration of half-maximal effect
# Chain of Nuclear receptor subfamily 1 group I member 2 (Homo sapiens) (O75469 whole entry, looked up): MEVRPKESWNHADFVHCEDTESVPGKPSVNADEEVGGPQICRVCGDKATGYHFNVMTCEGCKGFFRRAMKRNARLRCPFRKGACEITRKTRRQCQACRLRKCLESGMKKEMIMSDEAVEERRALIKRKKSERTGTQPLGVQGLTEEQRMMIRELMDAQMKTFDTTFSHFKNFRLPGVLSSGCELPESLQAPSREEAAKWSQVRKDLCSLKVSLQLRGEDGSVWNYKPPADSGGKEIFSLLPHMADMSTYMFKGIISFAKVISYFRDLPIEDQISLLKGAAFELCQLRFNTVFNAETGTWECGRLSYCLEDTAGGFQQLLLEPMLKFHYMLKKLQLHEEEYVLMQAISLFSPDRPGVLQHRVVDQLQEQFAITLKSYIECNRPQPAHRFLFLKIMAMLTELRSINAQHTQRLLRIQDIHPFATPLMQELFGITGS
# Outline: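 HepG2-derived DPX-2 line carrying PXR plus a CYP3A4-promoter luciferase reporter; cells plated 5 hr, compound-exposed 24 hr at 37C. CYP3A4 activity probed with 3uM (final) Luciferin-IPA for 3hr, then luciferase read after One-Glo.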
# [18] = target: Nuclear receptor subfamily 1 group I member 2 (Homo sapiens) (UniProt O75469); test: Human pregnane X receptor (PXR) activation by small molecules, qHTS assay (AID 1346985); note: nearly all actives have a fitted effect of over 40% in size; note: potency is the fitted concentration of half-maximal effect
# Outline: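 DPX-2 cells (HepG2 co-transfected with a PXR response element and a CYP3A4-promoter luciferase construct) were seeded at 2,000 per well, rested 5 hr at 37C, then exposed to DMSO-dissolved compounds for 24 hr. Activation was read as luciferase luminescence.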
# [19] = qHTS assay to identify small molecule antagonists of the progesterone receptor (PR) signaling pathway - cell viability counter screen (AID 1346798); note: series mostly up to about 92 µM; nearly all actives have a fitted effect of over 50% in size
# Outline: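 In the same plates used for the beta-lactamase readout, cell viability of compound- and R5020-treated PR-UAS-bla HEK293T cells (16 hr, 37C) was assessed by CellTiter-Glo luminescence.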
# [20] = target: Nuclear receptor subfamily 1 group I member 2 (Homo sapiens) (UniProt O75469); test: Human pregnane X receptor (PXR) small molecule agonists, qHTS assay (AID 1346982); note: nearly all actives have a fitted effect of over 35% in size; note: potency is the fitted concentration of half-maximal effect
# Outline: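 HepG2 PXR-Luc reporter line, 5% charcoal-stripped FBS; 5 hr pre-incubation, compound (DMSO) 24 hr at 37 C/5% CO2; ONE-Glo 30 min RT; luminescence read-out.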
SMILES,Potency [1],Potency [2],Potency [3],Potency [4],outcome [5],outcome [6],Potency [7],Potency [8],Potency [9],outcome [10],Potency [11],Potency [12],outcome [13],outcome [14],Potency [15],max activation [16] [%],Potency [17],Potency [18],Potency [19],Potency [20]
CCCCCCCC/C=C\CCCCCCCC(=O)OC,inactive,inactive,inactive,inactive,inactive,inactive,inactive,inactive,inactive,inactive,inactive,inactive,–,–,–,–,–,–,–,–
O=C(OCCOCCO)c1ccccc1Nc1cccc(C(F)(F)F)c1,inactive,inactive,18.8 µM (active),–,inactive,inactive,inactive,inactive,–,inactive,inactive,inactive,inactive,inactive,inactive,-0.0091,–,–,–,–
CC(C)(C)CC(C)(C)c1ccc(OCCO)cc1,34.2 µM (active),inactive,48.3 µM (active),–,inactive,inactive,27.1 µM (active),–,54.2 µM (active),inactive,48.3 µM (active),inactive,–,inactive,inactive,-7.23,3.55 µM (active),inactive,–,–
CC(C)(C)C(=O)O,inactive,inactive,inactive,inactive,inactive,inactive,inactive,inactive,inactive,inactive,inactive,inactive,inactive,inactive,inactive,–,–,–,–,–
O=C(CCCN1CCC(O)(c2ccc(Br)cc2)CC1)c1ccc(F)cc1,inactive,inactive,–,inactive,inactive,inactive,inactive,–,inactive,inactive,inactive,2.45 µM (active),inactive,inactive,–,-1.43,11.2 µM (active),11.2 µM (active),inactive,–
Cc1cc(S(=O)(=O)O)ccc1N=Nc1c(O)ccc2ccccc12,27.3 µM (active),inactive,inactive,inactive,inactive,inactive,24.3 µM (active),–,27.3 µM (active),–,30.6 µM (active),39.9 µM (active),–,–,–,–,–,–,–,inactive
O=C(Nc1ccc([N+](=O)[O-])cc1)Nc1ccc([N+](=O)[O-])cc1,inactive,inactive,inactive,–,inactive,inactive,inactive,inactive,inactive,inactive,inactive,inactive,inactive,inactive,inactive,-0.532,inactive,inactive,–,inactive
CCCCCCCCCCOS(=O)(=O)O,inactive,inactive,inactive,–,inactive,inactive,inactive,inactive,inactive,inactive,inactive,–,inactive,–,inactive,–,–,–,–,–
CCOC(=O)C(C)Oc1ccc(Oc2nc3ccc(Cl)cc3o2)cc1 (stereo unspecified),inactive,inactive,–,inactive,inactive,inactive,inactive,inactive,inactive,inactive,inactive,–,inactive,inactive,inactive,–,–,–,inactive,–
C=CCNc1nc(NCC=C)nc(N2CCN(C(c3ccc(F)cc3)c3ccc(F)cc3)CC2)n1,inactive,inactive,2.98 µM (active),–,inactive,inactive,inactive,inactive,–,inactive,inactive,–,inactive,inactive,inactive,–,–,–,–,13.3 µM (active)
CCC(C)(O)CCC=C(C)C (stereo unspecified),inactive,inactive,inactive,inactive,inactive,inactive,inactive,inactive,inactive,–,inactive,inactive,inactive,inactive,–,–,–,–,–,inactive
COC(=O)[C@@H]1CC2=CC(=O)CC[C@]2(C)[C@@]23O[C@@H]2C[C@@]2(C)[C@@H](CC[C@@]24CCC(=O)O4)[C@H]13,inactive,inactive,–,inactive,inactive,inactive,inactive,inactive,inactive,inactive,inactive,–,inactive,inactive,inactive,-1.51,inactive,inactive,inactive,inactive
CC(C)C(OC(=O)c1ccccc1)C(C)(C)COC(=O)c1ccccc1 (stereo unspecified),inactive,inactive,19.3 µM (active),–,inactive,inactive,inactive,–,inactive,–,inactive,inactive,inactive,–,–,–,–,–,–,–
Brc1cc(-c2ccc(Br)c(Br)c2Br)cc(Br)c1Br,inactive,inactive,–,inactive,inactive,inactive,inactive,inactive,–,inactive,inactive,inactive,inactive,–,inactive,–,–,–,inactive,30.2 µM (active)
